Results taken from PubChem BioAssay (NCATS).
Records with an inconclusive call do not appear. Entries that show only a call come without a potency. Calls of active or inactive are those of the source. Unless noted, calls come from the whole dose curve; as a rule, active = well fitted curve in the direction sought with a large enough effect; inconclusive = small, poorly fitted or top-dose-only effect, or another doubt; inactive = no such curve, though single readings can be large; an effect the other way counts as inactive or inconclusive.

How the values were obtained:
[1] = target: ATP-dependent 6-phosphofructokinase (Trypanosoma brucei brucei) (UniProt O15648); assay: qHTS Assay to Find Inhibitors of T. brucei phosphofructokinase: hit validation (AID 492961);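 note: luminescence reports ADP formed as PFK phosphorylates fructose-6-phosphate with ATP; series mostly up to about 51 µM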
Chain of ATP-dependent 6-phosphofructokinase (Trypanosoma brucei brucei) (O15648 whole entry, looked up): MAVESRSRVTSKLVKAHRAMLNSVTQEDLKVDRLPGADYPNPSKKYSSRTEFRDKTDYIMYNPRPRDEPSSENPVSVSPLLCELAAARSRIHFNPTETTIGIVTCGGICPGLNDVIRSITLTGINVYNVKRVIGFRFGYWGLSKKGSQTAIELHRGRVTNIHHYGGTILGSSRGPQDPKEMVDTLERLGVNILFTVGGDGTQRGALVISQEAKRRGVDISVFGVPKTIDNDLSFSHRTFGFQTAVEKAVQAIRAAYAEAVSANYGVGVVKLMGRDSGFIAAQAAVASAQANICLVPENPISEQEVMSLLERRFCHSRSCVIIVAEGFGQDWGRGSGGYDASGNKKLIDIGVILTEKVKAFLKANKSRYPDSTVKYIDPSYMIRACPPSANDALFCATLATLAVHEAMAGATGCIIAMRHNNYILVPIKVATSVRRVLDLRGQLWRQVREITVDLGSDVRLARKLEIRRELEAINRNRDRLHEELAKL
Procedure, shortened: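 Inhibition of parasite PFK is measured as reduced ADP formation, quantified via luciferase after ATP depletion. Assay used 0.1 mM ATP, 0.5 mM F6P, 1.25 nM enzyme, 45 min incubation.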

[2] = Validation screen for small molecules that induce genotoxicity in human embryonic kidney (HEK293T) cells expressing luciferase-tagged ELG1 (AID 493106)
Procedure, shortened: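 HEK293T cells expressing luciferase-tagged ELG1 were exposed to compound or DMSO vehicle for 16 hr at 37 °C, 5% CO2. Genotoxic stress raises ELG1 levels, so increased luciferase signal after ONE-Glo addition and 30 min at room temperature marks hits.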

[3] = target: ATPase family AAA domain-containing protein 5 (Homo sapiens) (UniProt Q96QE3); assay: Validation screen for small molecules that inhibit ELG1-dependent DNA repair in human embryonic kidney (HEK293T) cells expressing luciferase-tagged ELG1 (AID 493107);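 note: cells co-treated with the DNA-damaging agent 5-fluorouridine alongside compound; series mostly up to about 46 µM; inhibitors lower the ELG1-luciferase luminescence signal; nearly all actives have a fitted effect of over 70% in size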
Chain of ATPase family AAA domain-containing protein 5 (Homo sapiens) (Q96QE3 whole entry, looked up, the tested form may be a part): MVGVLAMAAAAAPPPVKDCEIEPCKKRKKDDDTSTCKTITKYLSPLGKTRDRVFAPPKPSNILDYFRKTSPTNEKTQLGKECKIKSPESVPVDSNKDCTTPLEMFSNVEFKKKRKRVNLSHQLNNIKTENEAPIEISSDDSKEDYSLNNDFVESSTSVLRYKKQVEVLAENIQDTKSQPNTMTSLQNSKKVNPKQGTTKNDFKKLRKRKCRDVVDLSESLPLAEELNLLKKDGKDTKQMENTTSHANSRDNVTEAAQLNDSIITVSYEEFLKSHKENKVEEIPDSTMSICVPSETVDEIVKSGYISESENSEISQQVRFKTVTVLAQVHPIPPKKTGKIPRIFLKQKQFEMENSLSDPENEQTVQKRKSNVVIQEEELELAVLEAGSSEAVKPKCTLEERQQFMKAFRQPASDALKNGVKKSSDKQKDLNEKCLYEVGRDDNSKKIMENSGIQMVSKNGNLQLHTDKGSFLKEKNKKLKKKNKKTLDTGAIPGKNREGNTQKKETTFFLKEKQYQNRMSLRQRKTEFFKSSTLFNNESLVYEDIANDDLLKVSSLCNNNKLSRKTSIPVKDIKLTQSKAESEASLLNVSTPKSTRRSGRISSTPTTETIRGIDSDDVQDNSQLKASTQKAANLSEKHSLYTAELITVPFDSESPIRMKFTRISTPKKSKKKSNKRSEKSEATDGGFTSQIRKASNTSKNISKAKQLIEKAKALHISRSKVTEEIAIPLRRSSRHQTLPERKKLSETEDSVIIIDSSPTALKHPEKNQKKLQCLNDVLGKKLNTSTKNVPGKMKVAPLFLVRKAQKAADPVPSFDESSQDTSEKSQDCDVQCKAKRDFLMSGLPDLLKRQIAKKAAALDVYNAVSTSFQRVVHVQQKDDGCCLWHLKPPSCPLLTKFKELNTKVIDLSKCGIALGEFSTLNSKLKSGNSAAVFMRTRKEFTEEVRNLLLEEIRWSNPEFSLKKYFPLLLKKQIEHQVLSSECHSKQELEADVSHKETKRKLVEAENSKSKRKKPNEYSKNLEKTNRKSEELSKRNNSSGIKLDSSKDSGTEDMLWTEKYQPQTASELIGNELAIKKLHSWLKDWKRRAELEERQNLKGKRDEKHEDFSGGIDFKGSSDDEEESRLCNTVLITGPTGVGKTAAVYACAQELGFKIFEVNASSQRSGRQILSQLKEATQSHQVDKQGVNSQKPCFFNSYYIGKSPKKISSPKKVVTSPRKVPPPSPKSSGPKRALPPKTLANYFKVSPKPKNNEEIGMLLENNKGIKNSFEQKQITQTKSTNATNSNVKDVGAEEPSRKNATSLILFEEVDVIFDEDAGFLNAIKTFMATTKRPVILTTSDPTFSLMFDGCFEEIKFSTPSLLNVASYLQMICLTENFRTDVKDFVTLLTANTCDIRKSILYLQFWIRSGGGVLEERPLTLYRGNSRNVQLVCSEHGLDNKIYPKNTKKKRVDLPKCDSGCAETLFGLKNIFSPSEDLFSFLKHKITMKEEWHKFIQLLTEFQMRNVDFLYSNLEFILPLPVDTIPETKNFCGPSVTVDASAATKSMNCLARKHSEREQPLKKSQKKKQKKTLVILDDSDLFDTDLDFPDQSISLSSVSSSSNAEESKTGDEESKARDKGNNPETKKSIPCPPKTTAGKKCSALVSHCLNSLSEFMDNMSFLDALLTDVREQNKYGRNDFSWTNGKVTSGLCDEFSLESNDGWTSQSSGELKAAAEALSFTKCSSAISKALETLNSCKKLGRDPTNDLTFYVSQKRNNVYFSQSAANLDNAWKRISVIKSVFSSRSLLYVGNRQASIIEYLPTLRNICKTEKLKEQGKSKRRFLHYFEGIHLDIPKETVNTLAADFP
Procedure, shortened: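 HEK293T cells expressing luciferase-tagged ELG1 were co-treated with 5-fluorouridine and compound or DMSO for 16 hr at 37 °C, 5% CO2. Luciferase activity was then read with ONE-Glo after 30 min at room temperature; suppressed signal indicates blocked ELG1 function.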

[4] = Nrf2 qHTS screen for inhibitors: Validation (AID 493153; active = well fitted inhibition curve with a large enough effect in the main read-out, with a control signal flat, not every such curve was filed as active); conditions: Potency: luciferase luminescence; viability change: measured here: cytotoxicity max response
Procedure, shortened: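 A549 cells carrying an ARE-driven firefly luciferase reporter, in 5% FBS OPTI-MEM, were treated with compounds in concentration-response for 18-24 h at 37°C. Viability was read by CellTiter-Fluor fluorescence, then Nrf2 activity by luciferase luminescence.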

[5] = qHTS for Inhibitors of Cell Surface uPA Generation: Validation Assay (AID 493164);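 note: RAW 264.7 macrophage cells exposed to compound for 18 h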
Procedure, shortened: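 RAW 264.7, 4000 cells/well, o/n plating; cpd 7-pt 1:5 dilution 2.45 nM–38.3 uM final; 18 h, 37 C/5% CO2; ATP-Lite, 5 s luminescence exposure.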

[6] = Validation screen for small molecules that induce DNA re-replication in SW480 colon adenocarcinoma cells (AID 504364)
Procedure, shortened: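 SW480 cells seeded at 250 per well were exposed to compound or DMSO for 48 hr at 37 C, 5% CO2, then stained with Hoechst for 40 min. DNA content per nucleus was imaged (405 nm ex, 500-530 nm em).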

[7] = target: Peptidyl-prolyl cis-trans isomerase NIMA-interacting 1 (Homo sapiens) (UniProt Q13526); assay: qHTS Validation Assay to Find Inhibitors of Pin1 (AID 504536; active = well fitted inhibition curve with a large enough effect in the polarisation, with a control signal flat, not every such curve was filed as active; the % refers to the polarisation)
Chain of Peptidyl-prolyl cis-trans isomerase NIMA-interacting 1 (Homo sapiens) (Q13526 whole entry, looked up): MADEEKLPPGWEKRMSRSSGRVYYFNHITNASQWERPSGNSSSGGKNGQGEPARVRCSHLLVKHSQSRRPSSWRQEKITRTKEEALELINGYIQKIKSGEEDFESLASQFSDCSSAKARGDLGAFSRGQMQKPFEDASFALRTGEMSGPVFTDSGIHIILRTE
Procedure, shortened: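 Fluorescence polarization competition: compounds (titration) displace HiFluor-488-labeled Pin1-1b peptide from Pin1 (0.3 uM final) in pH 7.5 HEPES buffer with DTT, 10 min at room temperature; %Activity normalized to no-enzyme wells, curves fitted.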

[8] = target: Phosphoglycerate kinase, glycosomal (Trypanosoma brucei brucei) (UniProt P07378); assay: qHTS Validation Assay to Find Inhibitors of Phosphoglycerate Kinase (AID 504547)
Chain of Phosphoglycerate kinase, glycosomal (Trypanosoma brucei brucei) (P07378 whole entry, looked up): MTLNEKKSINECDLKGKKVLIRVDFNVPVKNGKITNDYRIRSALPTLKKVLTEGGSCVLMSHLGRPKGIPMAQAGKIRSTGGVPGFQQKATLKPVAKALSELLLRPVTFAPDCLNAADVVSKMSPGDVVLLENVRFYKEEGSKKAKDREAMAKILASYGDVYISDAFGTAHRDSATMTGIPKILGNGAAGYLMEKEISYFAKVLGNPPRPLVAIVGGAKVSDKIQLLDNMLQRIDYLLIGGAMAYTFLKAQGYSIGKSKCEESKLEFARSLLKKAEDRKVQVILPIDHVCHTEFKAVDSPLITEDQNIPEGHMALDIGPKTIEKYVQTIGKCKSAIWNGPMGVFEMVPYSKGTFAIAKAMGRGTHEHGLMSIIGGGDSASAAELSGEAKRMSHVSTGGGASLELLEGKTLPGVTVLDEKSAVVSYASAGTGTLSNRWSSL
Procedure, shortened: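 PGK activity was coupled to GAPDH (100nM final), which generates the unstable substrate 1,3-bisphosphoglycerate in-well. Reactions ran 60 minutes at room temperature in 100mM TEA pH 7.6, 5mM MgCl2, 0.01% Tween-20, then Kinase-Glo Plus luminescence was read.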

[9] = target: phosphoglycerate mutase (Leishmania major) (UniProt Q4Q090); assay: qHTS Validation Assay to Find Inhibitors of Phosphoglycerate Mutase (AID 504548);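 note: end-point luminescence from Kinase-GloPlus after the PGAM reaction; series mostly up to about 58 µM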
Chain of phosphoglycerate mutase (Leishmania major) (Q4Q090 1-553): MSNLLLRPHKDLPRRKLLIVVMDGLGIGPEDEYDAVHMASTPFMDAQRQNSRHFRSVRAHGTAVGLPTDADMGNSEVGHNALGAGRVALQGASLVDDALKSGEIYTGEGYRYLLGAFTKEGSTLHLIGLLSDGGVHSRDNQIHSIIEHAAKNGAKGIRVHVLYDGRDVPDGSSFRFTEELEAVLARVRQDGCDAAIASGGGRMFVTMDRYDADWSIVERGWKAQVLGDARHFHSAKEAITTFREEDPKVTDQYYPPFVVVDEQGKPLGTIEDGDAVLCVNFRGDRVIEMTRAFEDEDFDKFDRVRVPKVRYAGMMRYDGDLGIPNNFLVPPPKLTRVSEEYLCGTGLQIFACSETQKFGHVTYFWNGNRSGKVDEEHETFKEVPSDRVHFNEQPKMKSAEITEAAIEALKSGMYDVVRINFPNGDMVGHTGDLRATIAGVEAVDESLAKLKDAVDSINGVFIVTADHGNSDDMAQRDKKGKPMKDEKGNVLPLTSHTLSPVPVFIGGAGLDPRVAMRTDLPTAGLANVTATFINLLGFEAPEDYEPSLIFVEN
Procedure, shortened: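 Inhibition of L. major PGAM was assessed by Kinase-GloPlus luminescence following a 45-minute room-temperature reaction with enzyme at 1.25nM final.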

[10] = target: Ubiquitin carboxyl-terminal hydrolase 1 (Homo sapiens) (UniProt O94782); assay: Inhibitors of USP1/UAF1: Pilot qHTS (AID 504865); note: nearly all actives have a fitted effect of over 35% in size; note: potency is the fitted concentration of half-maximal effect
Chain of Ubiquitin carboxyl-terminal hydrolase 1 (Homo sapiens) (O94782 whole entry, looked up): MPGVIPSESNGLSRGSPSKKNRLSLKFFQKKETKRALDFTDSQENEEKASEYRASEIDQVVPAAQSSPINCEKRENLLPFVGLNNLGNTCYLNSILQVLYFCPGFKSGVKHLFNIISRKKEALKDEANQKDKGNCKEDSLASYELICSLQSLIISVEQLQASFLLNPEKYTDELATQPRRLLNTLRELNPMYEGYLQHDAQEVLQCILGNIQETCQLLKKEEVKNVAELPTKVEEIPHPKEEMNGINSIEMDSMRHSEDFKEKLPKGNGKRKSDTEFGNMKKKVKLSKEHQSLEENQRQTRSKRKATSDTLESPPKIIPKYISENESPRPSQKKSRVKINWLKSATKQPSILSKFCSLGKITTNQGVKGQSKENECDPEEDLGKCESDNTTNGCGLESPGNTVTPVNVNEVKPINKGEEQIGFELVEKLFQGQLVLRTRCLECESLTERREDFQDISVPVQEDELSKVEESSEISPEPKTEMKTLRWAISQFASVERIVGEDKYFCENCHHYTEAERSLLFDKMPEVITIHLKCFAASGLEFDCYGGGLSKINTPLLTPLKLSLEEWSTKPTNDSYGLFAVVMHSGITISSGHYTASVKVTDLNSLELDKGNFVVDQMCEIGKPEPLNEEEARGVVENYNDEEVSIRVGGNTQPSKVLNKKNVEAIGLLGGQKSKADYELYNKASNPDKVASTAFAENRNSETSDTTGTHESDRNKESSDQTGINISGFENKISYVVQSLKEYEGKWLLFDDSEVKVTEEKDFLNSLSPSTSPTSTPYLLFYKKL
Procedure, shortened: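 USP1/UAF1 complex (1nM) preincubated with compound 15 min at room temperature, then Ub-Rho substrate (150nM final) added. Fluorescence read kinetically at 480/540 nm, 6 reads every 60 seconds. Buffer: 50mM HEPES pH 7.8, 0.5mM EDTA, 0.1 mg/ml BSA, 1mM TCEP, 0.01% Tween-20.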

[11] = target: DNA dC->dU-editing enzyme APOBEC-3G (Homo sapiens) (UniProt Q9HC16); assay: qHTS for inhibitors of Vif-A3G interactions: Validation (AID 588379)
Procedure, shortened: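 HeLa cells stably expressing Vif and A3G-eYFP, 700 cells/well, incubated overnight at 37 deg C, then exposed to compound overnight at 37 deg C. Inhibition of Vif-mediated degradation read as increased yellow fluorescence (Ex 488/Em 500-530) by laser-scanning cytometry.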

[12] = qHTS for Inhibitors of ATXN expression: Validation of Cytotoxic Assay (AID 588349); note: potency is the fitted concentration of half-maximal effect
Procedure, shortened: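 HEK293 cells were dosed with titrated compounds for 72 hr at 37 degrees C. Viability was read by CellTiter Glo luminescence, with intracellular ATP as the marker of cell survival.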

[13] = qHTS for Inhibitors of ATXN expression: Validation (AID 588378); note: nearly all actives have a fitted effect of over 75% in size; note: potency is the fitted concentration of half-maximal effect
Procedure, shortened: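 Luminescence from an ATXN2-FFLuc reporter in HEK293 cells served as read-out after 24 h compound treatment at 37 degrees C; CellTiter-Fluor fluorescence was recorded first to assess viability.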

[14] = target: Galactokinase (Homo sapiens) (UniProt P51570); assay: qHTS Validation Assay for Inhibitors of Human Galactokinase (GALK) (AID 493189)
Procedure, shortened: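 GALK (5 nM) with 35 uM ATP and 100 uM galactose in HEPES pH8.0, MgCl2, NaCl, DTT, BSA; 1 h at room temperature. Residual ATP read by Kinase-Glo Plus luminescence after 10 min.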

[15] = target: Thyrotropin-releasing hormone receptor (Homo sapiens) (UniProt P34981); assay: qHTS for Small Molecule Agonists and Allosteric Enhancers of Human TRH Receptor: Validation Screen for Agonists (AID 493127;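 active = calcium activation more than 3 SD above the typical response in the agonist read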;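 note: intracellular calcium rise by fluo-8 fluorescence before TRH EC20 addition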); conditions: TRH receptor agonist cell assay; at 2 µM; stronger effect = higher value
Chain of Thyrotropin-releasing hormone receptor (Homo sapiens) (P34981 whole entry, looked up): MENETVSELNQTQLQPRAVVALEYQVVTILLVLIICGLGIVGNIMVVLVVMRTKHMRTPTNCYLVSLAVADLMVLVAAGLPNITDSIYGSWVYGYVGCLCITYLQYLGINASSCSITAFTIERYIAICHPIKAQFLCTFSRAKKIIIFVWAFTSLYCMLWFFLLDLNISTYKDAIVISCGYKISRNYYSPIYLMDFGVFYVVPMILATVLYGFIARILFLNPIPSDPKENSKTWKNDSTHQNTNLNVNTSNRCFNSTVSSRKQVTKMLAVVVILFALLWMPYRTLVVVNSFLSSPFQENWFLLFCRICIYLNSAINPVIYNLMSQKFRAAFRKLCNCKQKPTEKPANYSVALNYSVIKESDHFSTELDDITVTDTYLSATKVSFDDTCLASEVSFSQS
Procedure, shortened: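 TRHR-expressing cells were plated overnight in serum-containing medium, then loaded with fluo-8 calcium dye at room temperature for 30 min–1.5 h. After a 10 s baseline, compound was pin-transferred and calcium fluorescence (ex 480/em 530) read kinetically for agonist response.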

Row | SMILES | outcome [1] | Potency [2] | Potency [3] | Potency [4] | viability change [4] [%] | outcome [5] | outcome [6] | outcome [7] | outcome [8] | outcome [9] | Potency [10] | outcome [11] | Potency [12] | Potency [13] | outcome [14] | activation [15]
1 | CCN(CC)CCOCCOC(=O)C1(c2ccccc2)CCCC1 | inactive | inactive | inactive | inactive | 0.933 | inactive | inactive | inactive | inactive | inactive | inactive | inactive | – | – | – | –
2 | CN(C)CCN(Cc1cccs1)c1ccccn1 | inactive | inactive | – | inactive | -0.0804 | inactive | inactive | inactive | inactive | inactive | inactive | – | inactive | inactive | – | –
3 | CN1CCN(C2=Nc3ccccc3Oc3ccc(Cl)cc32)CC1 | inactive | inactive | inactive | inactive | -14.3 | inactive | inactive | – | inactive | inactive | inactive | – | inactive | – | inactive | –
4 | CC(C)NNC(=O)c1ccncc1 | inactive | inactive | – | inactive | 1.54 | inactive | inactive | inactive | inactive | inactive | inactive | – | inactive | inactive | inactive | –
5 | CC1=C(C)C(=O)C(CCCCC#CCCCC#CCO)=C(C)C1=O | inactive | inactive | – | inactive | 5.77 | inactive | inactive | inactive | inactive | inactive | – | – | – | 20 µM (active) | inactive | -4.88% (inactive)
6 | Cc1cc(C)c(/C=C2\C(=O)Nc3ccccc32)[nH]1 | inactive | inactive | – | – | – | inactive | inactive | – | inactive | inactive | 7.52 µM (active) | – | – | inactive | inactive | 0.562% (inactive)
7 | OCCN1CCN(CC/C=C2/c3ccccc3Sc3ccc(C(F)(F)F)cc32)CC1 | inactive | inactive | – | – | – | inactive | inactive | inactive | inactive | inactive | 56.2 µM (active) | – | 28.2 µM (active) | 17.8 µM (active) | inactive | 1.19% (inactive)
8 | CCCCCCCC/C=C\CCCCCCCC(=O)NCc1ccc(O)c(OC)c1 | inactive | inactive | inactive | inactive | -10.2 | inactive | – | inactive | inactive | inactive | – | inactive | inactive | inactive | – | –
9 | CN(C)C(=O)Oc1ccc[n+](C)c1 | inactive | inactive | – | inactive | -10.4 | inactive | inactive | inactive | inactive | inactive | inactive | – | inactive | inactive | inactive | –
10 | O=C(CCCN1CCC(O)(c2cccc(C(F)(F)F)c2)CC1)c1ccc(F)cc1 | inactive | inactive | – | inactive | -9.85 | inactive | inactive | inactive | – | – | inactive | – | inactive | – | – | 3.56% (inactive)
11 | CCc1cccc(N(C)C(N)=Nc2cccc3ccccc23)c1 | inactive | inactive | – | inactive | -0.401 | inactive | – | – | inactive | inactive | inactive | – | – | – | – | –
12 | CNCCCN1c2ccccc2CCc2ccccc21 | inactive | inactive | inactive | inactive | -3.92 | inactive | inactive | – | inactive | inactive | inactive | – | – | – | – | –
13 | COc1ccc([C@@H]2Sc3ccccc3N(CCN(C)C)C(=O)[C@@H]2OC(C)=O)cc1 | inactive | inactive | inactive | – | – | inactive | inactive | – | inactive | inactive | inactive | inactive | inactive | inactive | inactive | –
14 | Cc1ccc(/C(=C\CN2CCCC2)c2ccccn2)cc1 | inactive | inactive | inactive | – | – | inactive | inactive | inactive | inactive | inactive | inactive | – | inactive | inactive | inactive | –
15 | Cc1nc2sccn2c(=O)c1CCN1CCC(=C(c2ccc(F)cc2)c2ccc(F)cc2)CC1 | inactive | inactive | – | inactive | -8.03 | inactive | inactive | – | inactive | inactive | – | – | inactive | – | inactive | –
16 | CN(C)CCCN1c2ccccc2Sc2ccccc21 | inactive | inactive | – | inactive | 1.11 | inactive | – | – | inactive | inactive | inactive | – | – | – | inactive | 8% (inactive)
17 | C[N+](C)(C)CCCCCCCCCC[N+](C)(C)C | inactive | inactive | inactive | inactive | -2.44 | inactive | inactive | inactive | inactive | inactive | inactive | – | inactive | inactive | inactive | –
18 | C[C@]12CCC(=O)C=C1CC[C@@H]1[C@@H]2CC[C@@]2(C)[C@H]1CC[C@]2(O)C(=O)CO | inactive | inactive | – | – | – | inactive | inactive | – | inactive | inactive | inactive | – | inactive | inactive | – | 0.188% (inactive)
19 | C#CCN(C)CCCOc1ccc(Cl)cc1Cl | inactive | inactive | – | inactive | -1.92 | inactive | inactive | – | inactive | inactive | inactive | – | inactive | inactive | – | -5.81% (inactive)
20 | OCCN1CCN(CCCN2c3ccccc3C=Cc3ccccc32)CC1 | inactive | inactive | inactive | – | – | inactive | inactive | – | inactive | inactive | inactive | – | – | – | inactive | –
21 | CN(C)CC[C@@H](c1ccc(Br)cc1)c1ccccn1 | inactive | inactive | inactive | inactive | 1.19 | inactive | inactive | inactive | inactive | inactive | inactive | – | inactive | inactive | inactive | –
